Among the data in PubChem BioAssay (NCATS) are max response and Potency values, retold here.

SMILES strings stand for the structures. Values joined by “and” are separate entries in the source; they are usually repeats but may differ in a detail not shown here. Equal entries are not always repeated. Inconclusive results are not listed. Some compounds were tested as several samples or in several runs, with calls that do not always agree. A number with no mark means an inactive call. Active and inactive are the calls of the source. The call rests on the fitted dose curve; in most records, active means well fitted cell-killing curve with a large enough effect; inconclusive means small, poorly fitted or top-dose-only effect, or effect the other way; inactive means flat fitted curve, though single readings scatter.
On the % scale 0 is the no-effect control and ±100 the full control effect; potency means the concentration at half of the fitted maximal effect.

This assay can be described thus: qHTS assay for cell viability of HEK293 cells (AID 743288). Further: nearly all actives have a fitted effect of over 50% in size. Conditions: ATP luminescence (CellTiter-Glo), 18 h; max response: stronger effect = lower value. In a few lines: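 Viable-cell counts were inferred from luciferase-based ATP content in HEK293 cells seeded at 2,000/well, pre-incubated ≥5 h, then dosed with DMSO-solubilised compounds for 18 h at 37 C.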
For `c1cc(OCC2CO2)cc(OCC2CO2)c1` (centres undefined), the max response was -14.2%. Same read-out and setting: under `Cc1cc(Nc2ccc(O)cc2)ccc1N` stands -27%; under `CN(C)c1ccc(C2(c3ccc(N(C)C)cc3)OC(=O)c3cc(N(C)C)ccc32)cc1`, -3.92%. Still for that read-out and setting: under `CO[C@H]1/C=C/O[C@@]2(C)Oc3c(C)c(O)c4c(O)c(c5c(c4c3C2=O)NC2(CCN(CC(C)C)CC2)N=5)=NC(=O)/C(C)=C\C=C\[C@H](C)[C@H](O)[C@@H](C)[C@@H](O)[C@@H](C)[C@H](OC(C)=O)[C@@H]1C` stands -15.3%; under `O=C(OCC(COC(=O)c1ccccc1)(COC(=O)c1ccccc1)COC(=O)c1ccccc1)c1ccccc1`, -3%. With `ClC1=C(Cl)C(Cl)(Cl)C(Cl)=C1Cl`, the max response is -13.8% and the Potency is 11.2 µM (active).

As for `CC(=O)Nc1ccc(C(=O)CCl)cc1`, the Potency was 22.4 µM (active) and 25.1 µM (active). As for `Nc1ccc2cc3ccccc3cc2c1`, the max response was -16.2%. As to `c1ccc2c(c1)-c1cccc3c1c-2cc1ccccc13`, the max response was -13.5% and -14.9%.

Turning to `O=C=Nc1ccc(Cc2ccc(N=C=O)cc2)cc1`, the max response was 9.46% and -11.9%.

With `O=[N+]([O-])c1cc([N+](=O)[O-])c2ccc(S(=O)(=O)O)cc2c1O`, the max response is -2.67%. In the case of `Cc1cc(O)c(C(C)(C)C)cc1Sc1cc(C(C)(C)C)c(O)cc1C`, the Potency was 70.8 µM (active) and 50.1 µM (active). On the same count and under the same terms, under `CCC(C)Nc1ccc(NC(C)CC)cc1` (centres undefined) stands 28.2 µM (active).
